# From PubChem BioAssay
# Tested on: not listed separately
# Experiment: probe aLAP1 signal on lysate-treated microarray – cell lysate, small-molecule microarray, COS7 lysate, primary screen (AID 1124);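 note: lysate comes from COS7 cells expressing LAP1 and is applied at 0.3 µg/mL; score merges spot fluorescence near 667 nm with signal-to-noise over triplicate slides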
# Conditions: probe aLAP1, fluorescence, higher = more signal
row,Compound,composite z-score
1,COc1ccc(C(=O)Nc2ccc(CN3C(=O)[C@]4(O[C@H](CC(=O)N5Cc6ccccc6C[C@H]5CO)[C@@H]([Si](C)(C)c5ccc(OC)cc5)[C@@H]4C)c4ccccc43)cc2)cc1,0.0688
2,Cn1cccc1C(O)C1C=CC2C(=O)N(c3ccccc3)C(=O)C2N1Nc1ccccc1 (stereo not given),0.461
3,CCOC(=O)C[C@H]1[C@H](OC(=O)c2cc3ccccc3oc2=O)[C@@H](NC(=O)CC(C)C)c2cc(OCCCO)ccc2N1C(=O)c1ccc2ccccc2n1,0.102
4,CC[C@@H]1C=C(C(=O)O)[C@H](c2ccccc2)N1S(=O)(=O)c1ccc(C)cc1,1.38
5,C=CC[C@@H](OC(=O)Nc1ccc(SC)cc1)c1ccc(O)c(F)c1,0.341

# Tested on: Sam68 (KHDRBS1)
# Experiment: compounds binding KHDRBS1 protein – biochemical, small-molecule microarray, 635 nm fluorescence, primary screen (AID 1125);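 note: score merges 667 nm channel intensity with signal to noise over triplicate slides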
# Conditions: higher = more signal
row,Compound,composite z-score
1,C[C@@H]1NC(=O)[C@@H](Cc2ccccc2)NC(=O)[C@@]23C(=O)N[C@@H](Cc4ccccc4)C2[C@H](C)[C@@]2(C)O[C@H]2C3/C=C/C/C=C\CNC1=O (stereo not given in full),0.126
2,COc1cccc(C)c1NC(=O)O[C@H]1[C@H](OC(=O)Nc2ccc3c(c2)OCO3)[C@@H](OC(=O)Nc2ccc3c(c2)OCO3)[C@@H](OC)O[C@@H]1CO,1.29
3,C=C(COC)/C(=C/C[C@H](OC(=O)c1ccncc1)c1ccc(CO)o1)c1cnc2ccccc2c1,1.27
4,CC(C)=C1C(=O)C(c2ccccc2)=C2CN3C(=O)N(CCc4ccccc4)C(=O)[C@]3(Cc3ccc(C(F)(F)F)cc3)[C@H]21,-0.439
5,CCCCNC(=O)c1ccc(C#CC(C)(C)C)c(OC(C)=O)c1,1.02
6,C=CCC(OC(C)=O)[C@@H]1[C@@H](N(Cc2cccc3ccccc23)C(=O)Cc2ccc(OC)cc2)c2cc(OCCCO)ccc2N1C(=O)c1ccc(-c2ccccc2)cc1 (stereo not given in full),-0.189
7,COc1cc(NN2C(C(O)c3ccc(N(C)C)cc3)C=CC3C(=O)N(c4ccccc4)C(=O)C32)cc(OC)c1OC (stereo not given),0.913
8,CCCC[C@@H](O)C1=C(COC)C[C@H]2C(=O)N(C)C(=O)[C@H]2[C@H]1CO,-0.0046
9,CC1CC/C=C\[C@H]2OC34C=CCN(c5ccc6ccccc6c5)C(=O)[C@H]3N(CCCO)C(=O)[C@@H]4C2C(=O)O1 (stereo not given in full),-0.335
10,CC(C)C(CO)N1C(=O)[C@@H]2[C@H]3C(=O)OCC=C[C@H]3OC23C=CCN(c2ccc(Cl)cc2)C(=O)[C@@H]13 (stereo not given in full),0.0729
11,CCCN1C(=O)[C@@]2(Cc3ccccc31)N=C(c1ccc(OCCCO)cc1)O[C@H]2c1ccccc1,1.31
12,O=C(O)[C@@H]1[C@@H]2C(=O)N(c3ccccc3)C(=O)[C@@H]2C[C@@H]1Sc1ccccc1,-0.983
13,COCCOC(=O)N1C(=O)[C@@]2(c3cc(C#CCNC(N)=O)ccc31)[C@H](C(N)=O)[C@H]1C(=O)O[C@H](c3ccccc3)[C@H](c3ccccc3)N1[C@@H]2c1ccccc1OCCO,1.05
14,COC(=O)[C@@]1(Cc2ccc(OC)cc2)[C@H]2c3cc(C(=O)N4CCCC4)n(CCO)c3C[C@H]2CN1C(=O)c1ccccc1,0.827
15,C[N+](C)(C)CCCCCCNC(=O)[C@@H]1C[C@@H]2C(=O)N3CCC[C@H]3C(=O)N2[C@@H]1c1ccc(O)cc1,0.904
16,O=C1O[C@@H](c2ccccc2)[C@@H](c2ccccc2)N2[C@@H](c3ccc(O)cc3)[C@]3(C(=O)Nc4ccc(C#CCCO)cc43)[C@@H](C(=O)N3CCN(c4ncccn4)CC3)[C@H]12,1.11
17,CC(C)c1ccc(NN2C(C(O)c3ccc(F)cc3)C=CC3C(=O)N(c4ccccc4)C(=O)C32)cc1 (stereo not given),1.31
18,C[N+](C)(C)CCCC[C@@H]1NC(=O)[C@@H]2C[C@H](C(=O)NCCCCCCN)[C@H](c3cccc(OCCO)c3)N2C1=O,1.31

row,Compound,composite z-score
1,Cc1ccc(S[C@]2(C(=O)NCC(F)(F)F)CC(=O)N(Cc3cc(C(F)(F)F)cc(C(F)(F)F)c3)[C@@H]2c2ccc(CO)cc2I)cc1,-1.47
2,C=C[C@H]1C(C(=O)OCC)=CC[C@@H](c2ccccc2)N1S(=O)(=O)c1ccc(C)cc1,1.1
3,CCCCN1CC=CC23O[C@@H]4/C=C\CCCOC(=O)C4[C@H]2C(=O)N(CCO)[C@@H]3C1=O (stereo not given in full),0.109
4,CCCCN1CC=CC23O[C@@H]4/C=C\CCC(C)OC(=O)C4[C@H]2C(=O)N(CCCO)[C@@H]3C1=O (stereo not given in full),-0.62
5,O=C(NCc1ccc(F)cc1)[C@H]1C[C@H]2C(=O)NCC(=O)N2[C@H]1c1ccc(O)cc1,1.07
6,CCOC(=O)C[C@H]1[C@H](OC(=O)Cc2ccc3c(c2)OCO3)[C@@H](NC(=O)c2ccc3ccccc3n2)c2cc(OCCCO)ccc2N1C(=O)c1ccccc1,0.416
7,COc1cc2c(cc1O)C(C1CC1)N(C)CC2 (stereo not given),-0.758
8,COC(=O)C1=CC(CCCO)=CC(c2cccs2)N(Cc2cccc(OC(F)(F)F)c2)C=C1C(=O)OC (stereo not given),1.3
9,COCCCNC(=O)[C@@]1(Sc2ccc(C)cc2)CC(=O)N(C2Cc3ccccc3C2)[C@@H]1c1ccc(CO)cc1,0.209
10,CN(C)c1ccc(C(O)C2C=CC3C(=O)NC(=O)C3N2Nc2ccccn2)cc1 (stereo not given),0.711
11,COc1ccccc1CN1C(=O)c2ccccc2[C@](Cc2ccccc2I)(C(=O)O)[C@@H]1c1ccc(CO)cc1,1.27
12,CC(C)N1CC=CC23O[C@@H]4C=CCCOC(=O)C4[C@H]2C(=O)N(CCCO)[C@@H]3C1=O (stereo not given in full),0.334
13,COc1ccc(C(=O)Nc2ccc(CN3C(=O)[C@]4(O[C@H](CC(=O)N5Cc6ccccc6C[C@H]5CO)[C@@H]([Si](C)(C)c5ccc(OC)cc5)[C@@H]4C)c4ccccc43)cc2)cc1,1.17
14,Cn1cccc1C(O)C1C=CC2C(=O)N(c3ccccc3)C(=O)C2N1Nc1ccccc1 (stereo not given),1.3
15,CCOC(=O)C[C@H]1[C@H](OC(=O)c2cc3ccccc3oc2=O)[C@@H](NC(=O)CC(C)C)c2cc(OCCCO)ccc2N1C(=O)c1ccc2ccccc2n1,1.26
16,CC[C@@H]1C=C(C(=O)O)[C@H](c2ccccc2)N1S(=O)(=O)c1ccc(C)cc1,0.95
17,C=CC[C@@H](OC(=O)Nc1ccc(SC)cc1)c1ccc(O)c(F)c1,0.152
